# An excerpt weighted towards active compounds, which were near 2.2% of everything screened.
# aSyn yeast inh: rescues yeast growth from alpha-synuclein toxicity | Yeast expressing alpha-synuclein, growth rescue, BacTiter-Glo, 24 h | Potency, µM (highest dose often 46.1 µM), for the others: top-dose growth rescue (activation), most hits filed as activators | 0.14% of 370,000 active | AID 652106; note: % of control where 0% means no effect; nearly all actives have a fitted effect of over 65% in size
#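 Galactose-induced alpha-syn yeast (OD600=0.02, raffinose-pregrown) + pinned cpd, 24 hr, 30 deg C; growth by BacTiter-Glo luminescence. Growth restoration scores as activation.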
# FUS suppressor: suppressors of FUS proteinopathy in yeast. S. cerevisiae FUS-expressing, growth rescue, OD600, 24 h. Potency, µM (top dose mostly 76.6 µM), actives largely listed as activators. 0.24% of 390,000 active. AID 1347120;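 note: plate controls were DMSO vehicle for no effect and reference control for full effect; nearly all actives have a fitted effect of over 55% in size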
#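 Read-out: OD at 600 nm after 24hr at 30C, reporting rescue of FUS-induced yeast toxicity. Cells at OD 0.005 in galactose (2%) minimal medium; compounds tested in a dilution series; CP55940 titration from 92uM final as control.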
# Mito fusion act: blocks mitochondrial division or promotes mitochondrial fusion | S. cerevisiae fusion-defective mutant growth rescue, CellTiterGlo 48 h | Potency, µM (highest dose often 46.1 µM), inactives show top-dose growth rescue (activation), most hits filed as activators | 0.23% of 320,000 active; note: % of control where 0% means no effect; nearly all actives have a fitted effect of over 45% in size
#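 S. cerevisiae fusion-defective temperature-sensitive mutants (e.g. fzo1-1, mgm1-5) grown 48 h at 37C in YPEG (ethanol/glycerol non-fermentable) medium with 23 nl compound per well; growth rescue read as CellTiterGlo luminescence.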
# Abeta rescue: restores growth of yeast expressing A-beta42 peptide. yeast expressing A-beta42, growth rescue, OD600, 48 h; response scale: 0% DMSO, 100% iron-clioquinol control. Potency, µM (highest dose often 46.1 µM), hits mostly activators. 0.063% of 410,000 active. AID 1347071; note: nearly all actives have a fitted effect of over 55% in size
#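 Yeast growth medium received pinned compounds, then yeast cells expressing toxic A-beta were added; plates incubated at 30 C for 48 hr. Growth read as absorbance at 600 nm, normalized to DMSO and equimolar FeCl3 plus clioquinol controls.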
# TDP43 rescue: TDP-43 toxicity inhibition in yeast; TDP-43 expressing yeast growth rescue, BacTiter-Glo, 24 h; Potency, µM (series often up to 46.1 µM), for the others: at the highest dose growth rescue (activation), usual class: activators; 1.8% of 410,000 active; note: % of control where 0% means no effect; nearly all actives have a fitted effect of over 50% in size
#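 Yeast expressing TDP-43 (pregrown in raffinose, seeded at OD600=0.02 in galactose medium) exposed to compounds 24 hr at 30 deg C. Growth read by BacTiter-Glo luminescence; rescue of toxicity appears as increased signal.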
# The depositor's hits bear a star; i = inactive; u = inconclusive; x = no result shown; ! = not active in a repeat; [ ] = another dose, or the depositor's remark. Calls come from the whole dose curve; as a rule, active = well fitted curve in the direction sought with a large enough effect; inconclusive = small, poorly fitted or top-dose-only effect, or another doubt; inactive = no such curve, though single readings can be large; an effect the other way counts as inactive or inconclusive. Potency is the fitted concentration of half-maximal effect.
SMILES,aSyn yeast inh,FUS suppressor,Mito fusion act,Abeta rescue,TDP43 rescue
COc1ccc(/C(N)=N/OC(=O)c2cccc([N+](=O)[O-])c2C)cc1,-3%,i,0%,i,7.1µM*
CC(C)(C)NC(=O)C(c1cccnc1)N(C(=O)c1cccs1)c1ccc(C(C)(C)C)cc1 (stereo not drawn),x,i,x,x,x
CC(=O)NC(C)(c1ccccc1)c1nc(-c2ccc(F)c(Cl)c2)cs1 (stereo not drawn),6%,i,x,i,11µM*
C[C@H]1[C@@H](NCc2cccs2)CC[C@@]23CCCN2C(=O)CCC[C@@H]13,x,i,x,x,x
O=C(Nc1c(F)cc(F)cc1Br)c1cc(-c2ccc(O)cc2)on1,-20%,i,u,i,11µM*
COc1ccccc1CNc1nc(Oc2cccc(F)c2)c2sccc2n1,8%,u,x,i,35µM*
c1ccc(Nc2nc(NCc3ccco3)nc3nccnc23)cc1,-2%,x,x,x,x
COC(=O)c1ccn(CSc2cc(Cl)ccc2Cl)n1,-6%,i,15%,i,13µM*
CC(=O)CCC1C2C(O)C(C(C)C)C(OC(=O)/C=C/c3ccccc3)CC12C (stereo not drawn),6%,i,3.5µM*,i,20%
Cc1ccc(S(=O)(=O)N2CCN(c3nc(-c4cncs4)nc4ccccc34)CC2)cc1,-8%,x,x,x,x
COc1ccc(NC(=O)c2cc(-c3cc(F)ccc3OC)n[nH]2)cc1OC,-2%,i,x,i,35µM*
Cc1nc2ccc(NC(=O)COc3cccc(F)c3)cc2s1,-51%,i,-3%,i,20µM*
COc1ccc(-n2c(-c3ccc(C)cc3)cc3c2CC(C)(C)CC3=O)c(OC)c1,x,u,x,i,28%
O=S(=O)(Nc1ccc(-c2ccc(N3CCCCC3)nn2)cc1)c1ccc(OC(F)(F)F)cc1,x,u,x,i,-13%
CCOc1ccc2oc(=O)cc(CN3CCN(c4ccc(OC)cc4)CC3)c2c1,x,i,x,i,11%
COC(=O)c1cccc(NC(=S)Nc2cccc(Cl)c2Cl)c1,4%,i,-1%,i,18µM*
Cc1cccc(Nc2nnc(SCC(=O)Nc3ccccc3[N+](=O)[O-])s2)c1C,3%,x,29%,i,13µM*
CC(C)c1ccc(O)c(NC(=S)NC(=O)c2cccnc2)c1,1%,i,0%,u,27%
O=C(CNS(=O)(=O)c1cc2ccccc2s1)N1CCN(c2ccccn2)CC1,x,i,x,x,x
Cc1nn(CC(=O)c2ccc(Cl)s2)c(C)c1[N+](=O)[O-],19%,18µM*,13%,i,29%
COc1ccc([C@@H]2CC=C(C(=O)O)[C@H](c3ccc(Cl)cc3)N2S(=O)(=O)c2ccccc2C)cc1,-33%,u,-6%,i,18µM*
CCOC(=O)[C@H]1[C@H]2COc3ccc(Br)cc3[C@@H]2N2C(=O)N(c3ccccc3)C(=O)[C@@]12C,1%,u,x,i,16%
COc1cccc(Nc2nc3ccccc3n3cnnc23)c1,0%,i,4%,i,13µM*
COc1cc(NC(=S)NCCCN2CCOCC2)cc(OC)c1OC,0%,i,-4%,i,-6%
CN1CCN(c2ccc(-c3nc(-c4ccccc4)no3)cc2[N+](=O)[O-])CC1,x,i,x,i,-58%
SMILES,aSyn yeast inh,FUS suppressor,Mito fusion act,Abeta rescue,TDP43 rescue
COc1ccc(OC)c(CCNc2nc3cc(OC)c(OC)cc3c3nc(-c4cccnc4)nn23)c1,x,i,x,i,-8%
O=S(=O)(Nc1ccc(C(O)(C(F)(F)F)C(F)(F)F)cc1)c1ccc(Cl)c2nonc12,-17%,i,x,i,20µM*
Cc1cccc(NC(=O)N2CCC(CN3CCCCCC3)CC2)c1C,x,i,x,i,19%
CCCCS/C(=C(/C#N)C(N)=O)c1cc2c([nH]1)CCCC2,10%,i,13µM*,i,u
O=C(COC(=O)c1ccc2ncsc2c1)NCc1ccccc1Cl,23%,i,x,i,20µM*
Cc1cc(C)cc(NC(=O)Cn2c(=O)n(C(C)C)c(=O)c3oc4ccccc4c32)c1,x,i,x,i,12%
CCn1c(SCC(=O)Nc2nc(-c3ccc(C)cc3)cs2)nnc1-c1ccccc1O,-3%,i,u,i,20µM*
COc1cccc(O[C@H]2C=C[C@@H](c3ccccc3)O[C@@H]2CO)c1,x,i,x,x,x
Cc1ccc(N=c2ssnc2Cl)cc1,-72%,i,1%,i,-93%
CC1(C(=O)NS(=O)(=O)c2cccc(F)c2)CCN1C(=O)c1ccccc1CCc1ccccc1 (stereo not drawn),-26%,i,x,i,u
CC1CCN(C(=O)CSc2nc3ccccc3s2)CC1,2%,x,2%,i,u
C#CCOCCOCCOCCNc1nc(N2CCN(C(=O)CCCCCCCCCCNC(=O)[C@H](CO)n3cc(CCCCCN)nn3)CC2)nc(N2CCN(C(=O)CCCCCCCCCCNC(=O)[C@H](CCCN=C(N)N)n3cc(C[C@@H](C)CC)nn3)CC2)n1,x,x,12%,x,x
CN(C(=O)NCc1noc2ccccc12)c1cccc(Cl)c1,x,i,x,i,u
Clc1cc(Sc2ccc(Br)cc2)nnc1-c1ccccc1,-13%,i,8%,i,5µM*
COC(=O)[C@]12C[C@H](CC(=O)N3CCC(c4ccccc4)CC3)C(=O)N(Cc3cccc4ccccc34)C1=C[C@H](C(C)(C)C)O[C@@H]2C,x,i,x,x,x
O=C(c1cc2ccccc2o1)N1CCN(S(=O)(=O)c2c(F)cccc2F)CC1,10%,i,2%,i,14µM*
C=CCc1cccc(/C=N/NC(=O)c2ccccc2OC)c1O,2%,i,28%,i,16µM*
CCCc1cc(=O)[nH]c(-n2[nH]c3c(c2=O)CCCC3)n1,25µM*,i,-1%,u,-19%
Cc1cc(O)c2c(C)c(CC(=O)NCc3ccccc3Cl)c(=O)oc2c1,x,i,x,i,11%
COCCN1Cc2cccc(C(=O)Nc3ccc(Cl)cc3Cl)c2C1=O,x,i,x,i,16µM*
CCn1c(C(=O)N2CCC(C(=O)NCCc3ccc(OC)cc3OC)CC2)cc2sccc21,x,i,x,i,1%
CCC1CN(C(=O)N2CCC(C(=O)NCCc3ccc(OC)cc3OC)CC2)c2cc(C)ccc2O1 (stereo not drawn),x,u,x,i,1%
COC(=O)N[C@@H]1C[C@H]2[C@@H]3CC[C@H]4C[C@@H](OC)CC[C@]4(C)[C@H]3CC[C@@]12C,-18%,i,-18%,i,28µM*
